This passage reports composite z-score and z-score results from PubChem BioAssay.

The subject of test [1] is Wnt5a (protein binding on small-molecule microarray). As to the kind of experiment: Wnt5a binders on small-molecule microarray, primary screen, biophysical, 635/667 nm fluorescence (AID 1142).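 Also: fluorescence read at 667 nm with signal to noise per printed feature.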 The following applies: 635 nm fluorescence, higher = more signal.
Test [2] can be described thus: cell viability in Huh7 cells, primary screen, cytotoxicity control for HCV replication inhibitor project, CellTiter-Glo luminescence, basal, 48 h (AID 1143).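 Also: Huh7 hepatoma cells carrying a hepatitis C replication reporter with no stimulus; test concentration not given here.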 Particulars: Huh7 HCV replicon, higher = more signal, called active from +8 up or from −8 down. On the technique in general: ATP-based viability assays read luminescence as a measure of living cells.
Test [3] can be described thus: P. aeruginosa biofilm formation inhibitors, primary screen, PAO1 strain, BacTiter-Glo luminescence, LB-PBS (AID 1144). Particulars: 12 h, higher = more signal.
Test [4] is described as follows: CREB reporter modulators without forskolin, primary screen, cell-based, PC12, CRE-LacZ reporter, unstimulated (AID 1145). The following applies: no forskolin, luminescence, 4.5 h, higher = more signal, called active from +8 up or from −8 down.
The nature of test [5]: CREB reporter modulators under forskolin, primary screen, cell-based, PC12, CRE-LacZ reporter, forskolin-stimulated (AID 1146).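 Also: PC12 cells with 6xCRE LacZ reporter stimulated by forskolin 10 µM; beta-galactosidase reporter signal reflecting CREB driven transcription.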 Particulars: luminescence, 4.5 h, higher = more signal, called active from +8 up or from −8 down.
In test [6] the target is Streptavidin (Streptomyces avidinii) (UniProt P22629). As to the kind of experiment: streptavidin binders on small-molecule microarray, primary screen, artefact control for SMM compound annotation, biophysical, 635/667 nm fluorescence (AID 1147).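 Also: signal reflects streptavidin binding to arrayed compounds as a control protein.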 Particulars: streptavidin binding, higher = more signal.
Sequence of Streptavidin (Streptomyces avidinii) (P22629 whole entry, looked up): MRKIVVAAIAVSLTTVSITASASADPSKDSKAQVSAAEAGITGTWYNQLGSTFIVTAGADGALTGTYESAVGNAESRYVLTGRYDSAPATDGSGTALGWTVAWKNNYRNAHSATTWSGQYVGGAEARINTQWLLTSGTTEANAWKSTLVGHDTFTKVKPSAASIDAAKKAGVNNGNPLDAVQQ
Test [7] in a line: small-molecule binders of probe aInhba, primary screen, biochemical, small-molecule microarray, 635/667 nm fluorescence (AID 1148).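 Also: score merges 667nm spot fluorescence with signal-to-noise for antibody binding to printed compounds.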 The following applies: higher = more signal.
Test [8] has as its target Torsin-1A (Homo sapiens) (UniProt O14656). As to the kind of experiment: torsin A binders from cell lysate, primary screen, small-molecule microarray, wild-type, 635/667 nm (AID 1149). Particulars: COS7 hTOR1A-WT lysate, 635 nm fluorescence, higher = more signal.
Test [9] has the same target. The test can be described thus: small-molecule binders of mutant TOR1A in lysate, primary screen, cell lysate, small-molecule microarray, COS7 lysate, 635/667 nm fluorescence (AID 1150).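 Also: score pools 667 nm emission and signal to noise measuring lysate protein binding.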 Particulars: COS7 hTOR1A mutant lysate, 635 nm fluorescence, higher = more signal.
Test [10] relates to Sonic hedgehog protein (Shh). The test can be described thus: small-molecule binders of Shh protein, primary screen, biochemical, small-molecule microarray, 635/667 nm fluorescence (AID 1151).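 Also: Shh protein binding to compounds spotted on small-molecule microarray slides; score combines spot fluorescence intensity with signal-to-noise across triplicate slides.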 The following applies: small-molecule microarray binding, 635 nm fluorescence; higher = more signal.
A short description of test [11]: E. coli DRC41 culture turbidity changes, primary screen, E. coli filamentation inducer project, strain DRC41, OD650, 48 h (AID 1152).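 Also: E. coli MC1000 strain DRC41 lacking acrAB efflux pump and sulA.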 Particulars: E. coli DRC41 (acrAB sulA), higher = more signal, called active from +8 up or from −8 down.
Test [12] in a line: small-molecule binders of probe aLefty1, primary screen, biochemical, small-molecule microarray, 635/667 nm fluorescence (AID 1153).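 Also: score merges spot fluorescence with signal-to-noise ratio from the scanned slide images.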 Particulars: higher = more signal.
Test [13] in a line: PSAC antagonists in infected red cells, primary screen, cell-based, P. falciparum Indochina, OD700, 1 h (AID 1154). The following applies: P. falciparum Indochina infected RBC osmotic lysis, higher = more signal, called active from +8 up or from −8 down.
A short description of test [14]: PSAC antagonists in infected red cells, primary screen, cell-based, P. falciparum Indochina, OD700, 2 h (AID 1155).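 Also: lysis reports solute entry through the parasite surface anion channel PSAC; channel blockers reduce lysis of infected cells.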 Particulars: P. falciparum Indochina infected erythrocytes, osmotic lysis OD700; higher = more signal, called active from +8 up or from −8 down.
A short description of test [15]: osmotic lysis modulators in infected erythrocytes, primary screen, PSAC antagonist project, cell-based, P. falciparum Indochina, OD700, 3 h (AID 1156). Particulars: higher = more signal, called active from +8 up or from −8 down.
Test [16] can be described thus: PSAC antagonists in infected red cells, primary screen, cell-based, P. falciparum Indochina, OD700, 18 h (AID 1157). The following applies: P. falciparum Indochina infected erythrocytes, osmotic lysis OD700, 18 h; higher = more signal, called active from +8 up or from −8 down.
A short description of test [17]: modulators of S6 phosphorylation in cells, primary screen, cell-based, A549, cytoblot, luminescence, serum-stimulated (AID 1158).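 Also: serum-stimulated A549 lung adenocarcinoma cells; signal is phosphorylated S6 detected by cytoblot immunostaining with HRP secondary.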 The following applies: A549 phospho-S6 cytoblot, 5 h, higher = more signal.
Test [18] has as its target NADPH oxidase 2 (Homo sapiens) (UniProt P04839). The test can be described thus: NOX2-dependent H2O2 signal modulators, primary screen, NOX inhibitor project, cell-based, HEK293-NOX2, PMA-stimulated, Amplex Red fluorescence (AID 1159). Also: test concentration not given here. Particulars: 45 min, higher = more signal, called active from +8 up or from −8 down.
Test [19] addresses NADPH oxidase 4 (Homo sapiens) (UniProt Q9NPH5). As to the kind of experiment: NOX4-dependent H2O2 signal modulators, primary screen, NOX inhibitor project, cell-based, HEK293-NOX4, tetracycline-induced, Amplex Red fluorescence (AID 1160). Particulars: 45 min, higher = more signal, called active from +8 up or from −8 down.
In test [20] the target is NADPH oxidase 5 (Homo sapiens) (UniProt Q96PH1). As to the kind of experiment: NOX5-dependent H2O2 signal modulators, primary screen, NOX inhibitor project, cell-based, HEK293-NOX5, Amplex Red fluorescence (AID 1161). Particulars: HEK293-NOX5, ionomycin, 45 min, higher = more signal.
Sequence of NADPH oxidase 5 (Homo sapiens) (Q96PH1 whole entry, looked up): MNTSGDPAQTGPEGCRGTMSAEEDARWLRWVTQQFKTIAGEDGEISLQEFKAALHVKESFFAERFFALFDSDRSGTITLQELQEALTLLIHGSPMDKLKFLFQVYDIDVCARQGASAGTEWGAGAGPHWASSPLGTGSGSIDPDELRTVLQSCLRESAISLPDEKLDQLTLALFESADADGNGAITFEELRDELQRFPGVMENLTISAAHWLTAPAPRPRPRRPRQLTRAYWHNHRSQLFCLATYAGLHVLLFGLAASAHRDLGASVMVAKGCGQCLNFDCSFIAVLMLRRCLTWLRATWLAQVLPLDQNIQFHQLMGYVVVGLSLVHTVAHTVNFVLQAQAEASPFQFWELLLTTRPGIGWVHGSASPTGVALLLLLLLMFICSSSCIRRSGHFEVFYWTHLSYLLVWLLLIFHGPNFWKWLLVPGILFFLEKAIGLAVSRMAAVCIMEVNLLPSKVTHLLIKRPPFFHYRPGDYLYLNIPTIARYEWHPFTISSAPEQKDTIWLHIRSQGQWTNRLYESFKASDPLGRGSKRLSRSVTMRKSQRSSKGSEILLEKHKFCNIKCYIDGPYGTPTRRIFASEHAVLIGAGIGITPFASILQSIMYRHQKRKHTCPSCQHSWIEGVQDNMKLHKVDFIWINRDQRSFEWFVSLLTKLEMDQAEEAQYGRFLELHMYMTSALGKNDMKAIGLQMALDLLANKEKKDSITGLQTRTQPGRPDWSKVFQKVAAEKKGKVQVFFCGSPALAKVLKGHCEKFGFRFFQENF

Molecules are shown by their SMILES. The source made the active and inactive calls. Unless noted, no rule for the calls is given here.

Sequence of NADPH oxidase 4 (Homo sapiens) (Q9NPH5 whole entry, looked up): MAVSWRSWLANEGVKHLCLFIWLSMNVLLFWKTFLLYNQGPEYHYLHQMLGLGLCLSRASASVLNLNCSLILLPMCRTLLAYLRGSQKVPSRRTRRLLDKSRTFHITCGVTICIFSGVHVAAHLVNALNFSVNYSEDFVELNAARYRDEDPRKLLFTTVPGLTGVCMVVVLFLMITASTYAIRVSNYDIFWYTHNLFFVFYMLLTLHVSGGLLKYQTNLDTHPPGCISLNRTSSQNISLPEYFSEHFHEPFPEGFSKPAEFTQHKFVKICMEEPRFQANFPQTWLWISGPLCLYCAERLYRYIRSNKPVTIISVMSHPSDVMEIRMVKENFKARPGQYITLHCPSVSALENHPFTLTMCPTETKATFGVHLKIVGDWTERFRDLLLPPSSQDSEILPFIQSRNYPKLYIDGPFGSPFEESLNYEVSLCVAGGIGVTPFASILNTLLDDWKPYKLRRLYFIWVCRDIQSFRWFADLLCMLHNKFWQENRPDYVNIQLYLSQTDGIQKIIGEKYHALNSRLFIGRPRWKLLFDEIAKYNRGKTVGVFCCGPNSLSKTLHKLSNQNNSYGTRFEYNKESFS
Sequence of Torsin-1A (Homo sapiens) (O14656 whole entry, looked up): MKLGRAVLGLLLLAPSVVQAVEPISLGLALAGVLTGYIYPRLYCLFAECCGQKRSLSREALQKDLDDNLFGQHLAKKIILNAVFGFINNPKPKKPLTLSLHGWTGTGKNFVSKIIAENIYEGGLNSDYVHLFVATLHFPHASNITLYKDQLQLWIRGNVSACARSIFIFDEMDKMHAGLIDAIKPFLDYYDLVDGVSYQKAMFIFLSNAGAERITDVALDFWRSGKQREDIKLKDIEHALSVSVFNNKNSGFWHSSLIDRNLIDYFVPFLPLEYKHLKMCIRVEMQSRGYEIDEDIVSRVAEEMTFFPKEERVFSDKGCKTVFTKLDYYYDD
Sequence of NADPH oxidase 2 (Homo sapiens) (P04839 whole entry, looked up): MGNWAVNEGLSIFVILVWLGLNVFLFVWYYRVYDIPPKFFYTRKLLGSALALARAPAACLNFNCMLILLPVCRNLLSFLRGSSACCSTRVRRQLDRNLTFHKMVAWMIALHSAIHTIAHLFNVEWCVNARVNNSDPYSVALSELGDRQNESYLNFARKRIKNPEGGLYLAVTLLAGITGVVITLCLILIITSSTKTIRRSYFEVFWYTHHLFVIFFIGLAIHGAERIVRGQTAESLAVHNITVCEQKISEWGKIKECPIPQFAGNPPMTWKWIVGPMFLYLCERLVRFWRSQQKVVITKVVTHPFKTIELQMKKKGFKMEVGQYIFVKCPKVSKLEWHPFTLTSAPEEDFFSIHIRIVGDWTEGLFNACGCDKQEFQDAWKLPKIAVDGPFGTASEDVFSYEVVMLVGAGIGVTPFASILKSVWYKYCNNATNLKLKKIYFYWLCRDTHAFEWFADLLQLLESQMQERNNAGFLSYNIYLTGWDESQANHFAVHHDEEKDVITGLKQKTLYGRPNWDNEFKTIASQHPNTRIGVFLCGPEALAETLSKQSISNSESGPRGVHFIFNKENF

As for `CC(=O)NCCCC[C@@H]1NC(=O)[C@H]2C[C@@H](C(=O)NCCCCCNC(=O)CS)[C@@H](c3ccc(O)cc3)N2C1=O`, the composite z-score in test [1] was 0.0736; in test [6], -0.502; in [7] it was 0.0391; with Torsin-1A (Homo sapiens) [8], 0.261; with Torsin-1A (Homo sapiens) [9], -0.711; in test [10], 0.468. In test [12], this compound registered a composite z-score of -0.12. Also, the z-score was -0.47 (inactive) in [2]; -0.589 (inactive) in [3]; -0.122 (inactive) in test [4]; -0.112 (inactive) in test [5]; -0.0078 (inactive) in test [11]; 1.94 (inactive) in test [13]. In addition, the z-score in test [14] is 0.811 (inactive); in [15] it was -0.952 (inactive); in [16] it was 0.425 (inactive); in test [17], -0.591; in [18], 0.772 (inactive); in [19], -2.06 (inactive). In addition, the z-score in [20] is -0.294.
For the compound `CCCCCCc1nc(-c2ccc(-c3ccc(Cl)c(Cl)c3)o2)cc2c1[Si](C(C)C)(C(C)C)O[C@H]2c1ccccc1`, the composite z-score in [1] was -0.355; in test [6] it was -0.711; in test [7], -0.0719; in the test with Torsin-1A (Homo sapiens) [8], -0.512; with Torsin-1A (Homo sapiens) [9], 0.978; in [10] it was -0.434. Besides, in test [12], the composite z-score was -0.598. The z-score is -0.731 (inactive) in test [2]; -0.206 (inactive) in test [3]; -0.113 (inactive) in [4]; 0.497 (inactive) in test [5]; 0.321 (inactive) in test [11]; 0.439 (inactive) in test [13]. For the same compound, the z-score in test [14] was 0.0435 (inactive); in [15] it was 1.47 (inactive); in test [16], 0.333 (inactive); in test [17], 0.205; in [18] it was -1.24 (inactive); in [19] it was -1.44 (inactive). Moreover, in test [20], the z-score was -1.49.
`COc1ccc(NC(=O)O[C@H]2[C@H](OC(=O)c3cc4ccccc4[nH]3)[C@@H](OC(=O)c3cc4ccccc4[nH]3)[C@@H](OC)O[C@@H]2CO)cc1`: the composite z-score in [1] was 0.147; in [6], -0.342; in test [7], -0.0044; with Torsin-1A (Homo sapiens) [8], -0.0863; with Torsin-1A (Homo sapiens) [9], 0.291; in test [10], 0.593. The composite z-score in [12] was -0.0529. For the same compound, the z-score in [2] is -4.18 (inactive); in test [3], -1.65 (inactive); in test [4] it was 1.84 (inactive); in test [5], -1.1 (inactive); in test [11], 0.799 (inactive); in test [13] it was 2.35 (inactive). The z-score in test [14] is -0.529 (inactive); in test [15], 0.52 (inactive); in test [16] it was -0.955 (inactive); in test [17] it was 1.22; in [18] it was -3.65 (inactive); in test [19], -1.18 (inactive). In test [20], this compound displayed a z-score of -4.46.
As to `COc1ccc(CCNC(=O)[C@@]2(c3ccc([N+](=O)[O-])cc3)CC(=O)N(CC34CC5CC(CC(C5)C3)C4)[C@@H]2c2ccc(CO)cc2I)cc1`, the composite z-score is 0.522 in test [1]; -0.0522 in [6]; -0.443 in test [7]; 0.292 with Torsin-1A (Homo sapiens) [8]; 1.05 with Torsin-1A (Homo sapiens) [9]; 1.75 in [10]. The composite z-score in test [12] is -0.223. Moreover, the z-score in test [2] was -5.87 (inactive); in [3] it was -1.53 (inactive); in test [4], 0.378 (inactive); in test [5] it was -0.107 (inactive); in test [11], 0.655 (inactive); in test [13], 16.3 (active). Moreover, the z-score in test [14] is 3.25 (inactive); in [15], 3.61 (inactive); in test [16] it was 0.838 (inactive); in test [17], 3.37; in [18], 0.675 (inactive); in [19], -4.2 (inactive). Also, the z-score in [20] was -3.66.
As for `NCCCCCCNC(=O)[C@H]1C[C@H]2C(=O)N[C@@H](Cc3ccccc3)C(=O)N2[C@H]1c1cccc(OCCO)c1`, the composite z-score was -0.0371 in test [1]; 1.09 in test [6]; -0.128 in test [7]; 1.24 with Torsin-1A (Homo sapiens) [8]; 0.916 with Torsin-1A (Homo sapiens) [9]; 0.16 in test [10]. Moreover, in test [12], the composite z-score is -0.141. Moreover, the z-score in test [2] was 0.173 (inactive); in [3], -0.687 (inactive); in test [4], -0.545 (inactive); in [5], -0.711 (inactive); in test [11], 0.921 (inactive); in test [13] it was 5 (inactive). Besides, the z-score in [14] is 0.944 (inactive); in test [15], 2.3 (inactive); in [16] it was 0.472 (inactive); in test [17], -0.147; in [18], 0.997 (inactive); in test [19], 0.736 (inactive). The z-score in [20] is 0.392.
